# High-throughput results as filed in PubChem BioAssay.
# Only some compounds are listed: those with a hit (about 1.3% of all), similar ones and a draw of the others.
# BH1578 lux ind – inducers of Vibrio cholerae quorum light production without autoinducers; V. cholerae BH1578 lux reporter, luminescence, 6 h; activation, % at 18.7 µM; 0.16% of 350,000 active; in the data active = activation mostly above about 9.7%, no sharp cut-off
# SARS 3CLpro inh – SARS-CoV 3CLpro protease inhibition | P0C6X7 | inhibition, % at 6 µM | 0.14% of 290,000 active | AID 1706 | recombinant SARS-CoV 3CLpro, quenched FRET peptide cleavage; in the data active = inhibition above about 12%
# CCHFV vOTU inh – CCHFV vOTU protease inhibition; inhibition, % at 11.5 µM; Pep-AMC fluorescence; 0.55% of 370,000 active; AID 651958; in the data active = inhibition above about 30%; note: 0% = vehicle wells with enzyme and 100% = no enzyme wells
# TcdB GH inh – blocks C. difficile toxin B glycohydrolase activity. 0.24% of 350,000 active. P18177. inhibition, % at 9.99 µM. TcdB glycohydrolase enzymatic assay, plate reader; in the data active = inhibition above about 10%
# DUSP3 inh – DUSP3 (human) phosphatase inhibition; recombinant VHR phosphatase, pNPP absorbance; AID 1654; 0.52% of 290,000 active; inhibition, % at 13.3 µM; in the data active = inhibition above about 50%
# SSB-PriA inh – K. pneumoniae PriA-SSBct interaction inhibition; AID 1272365; AlphaScreen SSBct-PriA binding, biotinylated peptide; inhibition, % at 33 µM; 0.6% of 430,000 active; in the data active = inhibition mostly above about 37%, no sharp cut-off; inactive = mostly below about 20%;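 note: plate controls were negative control peptide for no effect and reference peptide for full effect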
# Starred values were filed as active, the others as inactive; i = inactive; / = no result given.
SMILES,BH1578 lux ind,SARS 3CLpro inh,CCHFV vOTU inh,TcdB GH inh,DUSP3 inh,SSB-PriA inh
Cn1cc(-c2cccc(C(F)(F)F)c2)cc(C#N)c1=O,-7.7,-1.2,-40.4,-0.8,6.1,53.1*
Cc1ccc2c(c1)C1CN(C)CCC1N2Sc1ccccc1[N+](=O)[O-] (stereo not drawn),i,-7.8,-4.4,1.4,-4.7,55.2*
O=c1c2ccccc2nc2c3ccccc3c(NCc3ccccn3)nn12,0.1,2.1,-25.8,1.7,57.4*,-8.2
Cc1cc(C(=O)Nc2nc(-c3ccncc3)cs2)on1,/,/,/,/,/,-8.0
Fc1ccccc1CSc1ccc(-n2cccn2)nn1,/,/,/,/,/,-16.0
CC(=O)c1ccc(S(=O)(=O)NCC2CCN(S(=O)(=O)c3cccnc3)CC2)cc1,/,/,/,/,/,5.0
Cc1cc(C)nc(N2CCCC(C(=O)NC3CC3)C2)n1 (stereo not drawn),-4.0,0.4,-8.3,0.9,52.9*,-9.4
O=C(/C=C/c1ccco1)NC(=S)Nc1ccccc1N1CCOCC1,-2.1,3.1,8.7,/,6.2,21.4
COc1cc2[nH]c(=O)n(CCCCC(=O)N3CCN(c4ccccn4)CC3)c(=O)c2cc1OC,/,/,/,/,/,-16.0
Cc1cccc(C)c1Nc1nnc(SCC(=O)NC(=O)c2cccn2C)s1,-0.3,1.3,-6.5,/,51.3*,2.8
CC(C)C1(c2ccsc2)NC(=O)NC1=O (stereo not drawn),-0.8,/,-12.1,0.9,/,-16.5
O=C(CCc1ccccc1O)N/N=C/c1ccc(Sc2cccc3cccnc23)o1,-0.4,5.2,1.6,/,28.5,/
O=C(CSc1cccc2cccnc12)Nc1ccc(C(=O)O)cc1,/,/,/,/,/,133.0*
COc1ccc(N=C2S/C(=C\c3ccc(OCC(=O)O)cc3)C(=O)N2CCc2c[nH]c3ccccc23)cc1,-1.1,2.0,24.7,0.7,/,50.6*
CCN(CC)S(=O)(=O)c1cc(C(=O)Nc2cccnc2Cl)ccc1Cl,-0.3,1.1,-5.9,11.4*,29.7,-8.6
O=C(Cc1ccc(F)cc1F)NC1CCC(Oc2cnccn2)CC1 (stereo not drawn),/,/,/,/,/,-14.0
CCCCOc1ccc(CN2CCCCC2)cc1,i,-0.1,-10.0,1.6,-16.2,-6.2
Cc1ccc(NC(=O)C(C)Oc2cccc(Br)c2)c([N+](=O)[O-])c1 (stereo not drawn),/,/,/,/,/,49.0*
COc1ccc2oc(C(=O)Nc3nc(-c4ccccn4)cs3)c(C)c2c1,-2.0,/,6.0,-0.4,/,42.1*
NC(=O)c1c(NC(=O)CCCC(=O)O)sc2c1CCCCCC2,i,0.9,14.7,/,44.9,-3.8
CC(=O)Nc1ccc(NC(=O)C(=O)NCC(c2ccc3c(c2)CCCN3C)N2CCCCC2)cc1 (stereo not drawn),/,/,/,/,/,-11.0
O=C(c1ccc(Cn2c(=O)[nH]c3ccccc3c2=O)cc1)N1CCN(c2ccc(Cl)cc2)CC1,3.7,-1.1,4.9,/,28.6,-10.2
N=c1c2c(ncn1CCCO)Oc1c(ccc3ccccc13)C2c1ccccc1 (stereo not drawn),-0.4,-5.2,-6.8,0.6,9.0,2.4
Cc1cccc(-c2noc(-c3cn[nH]c3-c3ccccc3)n2)c1,/,/,/,/,/,-9.0
COc1ccc(C(=O)N2C(=S)C(c3ccccc3)=NC23CCC(C)CC3)cc1OC (stereo not drawn),/,/,/,/,/,37.0*
SMILES,BH1578 lux ind,SARS 3CLpro inh,CCHFV vOTU inh,TcdB GH inh,DUSP3 inh,SSB-PriA inh
COc1ccc(CC(=O)NC2CC2)cc1OC,0.9,-3.3,-18.1,-1.6,53.0*,-8.6
O=C(O)c1cc2ccccn2n1,/,/,/,/,/,-13.0
Nc1nnc(C2CCCO2)o1 (stereo not drawn),/,/,/,/,/,-11.0
CN1C(=O)c2cc(NC(=O)Nc3ccccc3Cl)ccc2OC[C@H]2O[C@@H](CC(=O)NCCCN3CCOCC3)CC[C@H]21,/,/,/,10.5*,/,/
Cc1nc2ccc(Cl)cn2c(=O)c1NC(=O)c1ccc(F)cc1F,/,/,/,/,/,-10.0
NCc1nc(-c2ccccn2)n[nH]1,/,/,/,/,/,115.5*
CCC(C(=O)Nc1ccc(CN2CCN(c3ccccn3)CC2)cc1)c1ccccc1 (stereo not drawn),/,/,/,/,/,8.0
Cc1ccc(NC(=O)c2ccccc2)c([N+](=O)[O-])c1,/,/,/,/,/,57.2*
Cc1cc(Nc2ccc(NC(=O)Cc3c[nH]c4ccccc34)cc2)nc(N2CCCC2)n1,/,/,/,/,/,45.0*
CC1CCN(CCCn2c(=S)[nH]c3c(sc4ccccc43)c2=O)CC1,i,-0.1,6.8,11.5*,2.8,0.8
COc1ccc(S(=O)(=O)N2CCc3ccccc3C2)cc1,1.9,-0.7,-6.8,-1.1,51.4*,-5.0
COc1ccc(N2C(=NC(=O)C3CCCO3)SC3CS(=O)(=O)CC32)cc1 (stereo not drawn),-0.4,-1.7,0.2,1.0,55.6*,-12.7
COc1ccc(NC(=O)C2CCN(c3c(C#N)cnc4ccc(F)cc34)CC2)c(OC)c1,/,/,/,/,/,7.0
COc1ccccc1-c1nc(C#N)c(N2CCc3ccccc3C2)o1,i,0.7,-56.8,2.1,6.7,56.1*
c1cnc2c(c1)ccc1cccnc12,0.6,0.1,2.1,1.9,1.5,101.7*
CCn1c(COc2ccccc2)nnc1SCC(=O)Nc1cc(C)ccc1OC,i,5.5,5.1,/,23.8,7.9
Cc1ccc(C(=O)Nc2nc(-c3ccccn3)cs2)cc1S(=O)(=O)N1CCOCC1,-0.2,/,6.1,2.1,/,43.0*
Cc1ccc(-c2nc3ccccn3c2NCc2ccc3c(c2)OCO3)cc1,3.2,2.6,-20.9,/,-2.0,45.0*
Cc1[nH]c2ccccc2c1/C=N/NC(=O)c1ccc(N)cc1,i,-1.6,4.7,0.9,58.2*,/
O=[N+]([O-])c1ccccc1N=NNc1ccccc1,-0.8,/,5.6,0.3,/,-0.4
COc1ccc(CNC(=O)c2cc3c(=O)n4cccc(C)c4nc3n(CC3CCCO3)c2=N)cc1 (stereo not drawn),-0.2,-3.1,9.2,1.3,16.5,-8.7
CN(C)c1ccc(C(=O)N2CCC(COCc3ccccc3)CC2)cc1,/,/,/,/,/,3.0
CCOC(=O)CNC(=O)CNC(=O)c1ccc(OCC(C)C)cc1,/,-4.9,7.7,/,53.4*,-3.7
Cc1ccc(C)c(N2CCN(c3nc4ccccc4c(=O)n3Cc3ccccc3)CC2)c1,-0.2,3.1,3.5,-0.3,-16.1,104.2*
O=S1(=O)N=C(Nc2ccc(S(=O)(=O)N3CCCCC3)cc2)c2ccccc21,-0.9,1.0,-0.9,/,53.4*,-28.0
SMILES,BH1578 lux ind,SARS 3CLpro inh,CCHFV vOTU inh,TcdB GH inh,DUSP3 inh,SSB-PriA inh
O=C(CSc1nnc2n1CCCN2)c1ccc(Cl)cc1,31.8*,-5.3,-20.2,/,5.0,-0.5
COC(=O)NC(Nc1sc2c(c1C(N)=O)CCCC2)(C(=O)OC)C(F)(F)F (stereo not drawn),16.7*,3.1,-11.9,/,1.9,-3.5
O=C(Cn1c(=O)oc2ccccc21)NCCn1ccnc1-c1ncccn1,/,/,/,/,/,99.0*
O=c1[nH]c2ccccc2n1C1=CCNCC1,i,0.2,2.7,0.1,52.0*,19.4
Cc1nnc2ccc(N3CCN(S(=O)(=O)c4cccnc4)CC3)nn12,/,/,/,/,/,-10.0
CCCCCCn1c(=O)n2n(c1=O)[C@@H]1CN(S(=O)(=O)c3ccc(C)cc3)C[C@]1(O)[C@@H](OC(=O)NCc1ccccc1F)C2,-0.4,/,25.9,2.2,/,/
O=C(Nc1nc(-c2ccccn2)cs1)c1ccccc1Br,/,/,/,/,/,91.0*
